This passage reports growth results from PubChem BioAssay (NCI).

Molecules are shown by their SMILES. The panel holds about 83,000 compounds, 20% with a hit somewhere; the sample as a whole holds those more often.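 Growth was measured after 48 h exposure to one concentration of compound in 96-well plates. Values under 10 count as active.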 Values without a mark were called inactive. Calls of active or inactive are those of the source.

Some test systems named below: SR leukemia; RPMI-8226 leukemia; OVCAR-8 ovarian; OVCAR-5 ovarian; OVCAR-4 ovarian; SK-OV-3 ovarian; IGROV1 ovarian; OVCAR-3 ovarian; HS 578T breast; NCI/ADR-RES ovarian; T-47D breast; BT-549 breast; MDA-MB-435 melanoma; SW-620 colon; MCF7 breast; HCT-116 colon; HCC-2998 colon; KM12 colon.
Holding throughout (test): NCI-60 one-dose screen, 48 h (100 = growth as untreated, 0 = no growth, -100 = all killed)
Holding throughout (conditions): 10 µM unless noted

As to `NC1(N)C=CC2=C(C=C1)C1(N)C3=C(C=CC(N)(N)C=C3)N2C2(N)C3=C(C=CC(N)(N)C=C3)N1C1=C2C=CC(N)(N)C=C1`, the growth is 79.2% in the test with SR leukemia; 18.6% in the test with RPMI-8226 leukemia; 90.5% in the test with OVCAR-8 ovarian; 105% in the test with OVCAR-5 ovarian; 90.7% with OVCAR-4 ovarian; 102% with SK-OV-3 ovarian. Further, the growth with IGROV1 ovarian is 94.8%; in the test on OVCAR-3 ovarian, 97.8%; in the test with HS 578T breast, 81.6%; in the test with NCI/ADR-RES ovarian, 82.9%; in the test on T-47D breast it was 74.5%; in the test with BT-549 breast, 52.4%. The growth in the test with MDA-MB-435 melanoma was 89.8%; with SW-620 colon it was 95.4%; in the test with MCF7 breast it was 76.2%; in the test with HCT-116 colon it was 90.2%; in the test on HCC-2998 colon, 105%; with KM12 colon, 93.6%.
For the molecule `CC(C)c1cc(C(=O)O)c(O)c(C(C)C)c1.CC(C)c1cc(C(=O)O)c(O)c(C(C)C)c1.[Mn]`, the growth in the test on SR leukemia was 93.5%; with RPMI-8226 leukemia, 98%; in the test with OVCAR-8 ovarian, 101%; in the test on OVCAR-5 ovarian it was 116%; with OVCAR-4 ovarian, 96.3%; with SK-OV-3 ovarian it was 110%. Moreover, the growth with IGROV1 ovarian is 114%; with OVCAR-3 ovarian, 96.9%; in the test with HS 578T breast it was 107%; with NCI/ADR-RES ovarian, 118%; in the test on T-47D breast it was 82%; in the test on BT-549 breast, 91.2%. Moreover, the growth is 108% in the test on MDA-MB-435 melanoma; 106% with SW-620 colon; 104% in the test on MCF7 breast; 103% in the test with HCT-116 colon; 134% in the test on HCC-2998 colon; 98.1% with KM12 colon.
For `CCN(CC)CCCCCNc1cc(OC(=O)c2ccccc2)cc2cccnc12`, the growth is -38.1% (active) in the test on SR leukemia; 100% in the test with RPMI-8226 leukemia; 121% with OVCAR-8 ovarian; 121% in the test with OVCAR-5 ovarian; 80.9% with OVCAR-4 ovarian; 108% in the test with SK-OV-3 ovarian. Moreover, the growth was 105% in the test with IGROV1 ovarian; 51.6% with OVCAR-3 ovarian; 103% with HS 578T breast; 99.3% with NCI/ADR-RES ovarian; 76.6% with T-47D breast; 97.2% in the test on BT-549 breast. Also, the growth is 53.6% in the test on MDA-MB-435 melanoma; 80.8% with SW-620 colon; 134% in the test on MCF7 breast; 44.5% in the test with HCT-116 colon; 104% with HCC-2998 colon; 81.3% with KM12 colon.
Take `O=c1[nH]c2c3ccncc3cc(-c3cccc(Cl)c3)c2c2cnccc12`: the growth in the test on SR leukemia was 14.3%; in the test with RPMI-8226 leukemia it was 27.1%; in the test with OVCAR-8 ovarian it was 40.2%; in the test with OVCAR-5 ovarian, 67.9%; in the test on OVCAR-4 ovarian, -8.25% (active); in the test on SK-OV-3 ovarian, 51.9%. Moreover, the growth with IGROV1 ovarian is 70.9%; with OVCAR-3 ovarian, -22.8% (active); in the test with HS 578T breast, 5.48% (active); in the test with NCI/ADR-RES ovarian it was 50.3%; with T-47D breast, 60.5%; in the test on BT-549 breast, 22%. In addition, the growth is 64.9% with MDA-MB-435 melanoma; 58.3% in the test on SW-620 colon; 22.7% in the test with MCF7 breast; -31.5% (active) in the test with HCT-116 colon; 61.5% in the test with HCC-2998 colon; 34.7% with KM12 colon.
In the case of `C=C(C)[C@@H]1CC[C@]2(C(=O)N3CCN(CC)CC3)CC[C@]3(C)[C@H](CC[C@@H]4[C@@](C)(CCC(=O)N5CCN(CC)CC5)[C@H](C(=C)C)CC[C@]43C)[C@@H]12`, the growth was 5.68% (active) with SR leukemia; 22.3% with RPMI-8226 leukemia; 78.3% in the test with OVCAR-8 ovarian; 72.3% in the test on OVCAR-5 ovarian; 77.4% with OVCAR-4 ovarian; 95.5% in the test with SK-OV-3 ovarian. The growth in the test with IGROV1 ovarian was 73.6%; in the test on OVCAR-3 ovarian, 60.5%; with HS 578T breast it was 80.8%; in the test with NCI/ADR-RES ovarian, 67.6%; in the test with T-47D breast, 59.7%; in the test with BT-549 breast, 78.7%. Moreover, the growth with MDA-MB-435 melanoma is 70.2%; with SW-620 colon, 49.9%; in the test on MCF7 breast, 46.5%; in the test with HCT-116 colon it was 24.9%; with HCC-2998 colon it was 75.7%; in the test on KM12 colon it was 54.2%.
With `N#C/C(=C\c1ccc(-c2ccc(Br)cc2)o1)c1nc(-c2cccs2)cs1`, the growth in the test with SR leukemia is 90.4%; in the test on RPMI-8226 leukemia, 92.8%; in the test on OVCAR-8 ovarian, 106%; with OVCAR-5 ovarian, 95.6%; with OVCAR-4 ovarian, 96.3%; in the test on SK-OV-3 ovarian, 111%. Besides, the growth in the test with IGROV1 ovarian was 88.1%; in the test with OVCAR-3 ovarian it was 110%; in the test with HS 578T breast it was 108%; in the test on NCI/ADR-RES ovarian, 95%; with T-47D breast, 40%; in the test with BT-549 breast it was 96.8%. Moreover, the growth with MDA-MB-435 melanoma is 101%; with SW-620 colon, 99.8%; in the test with MCF7 breast it was 28.9%; with HCT-116 colon it was 91%; in the test on HCC-2998 colon, 91.8%; with KM12 colon, 95.9%.
As for `CC(C)C[C@@H](NC(=O)[C@@H](Cc1ccccc1)NC(=O)c1cnccn1)B1O[C@H]2[C@H](O)[C@@H](C(=O)NCCCC[C@@H]3NC(=O)[C@@H](Cc4ccccc4)NC(=O)[C@H](CC(=O)O)NC(=O)CNC(=O)[C@H](CCCN=C(N)N)NC3=O)O[C@@H](CN)[C@H]2O1`, the growth in the test with SR leukemia was 1.66% (active); in the test on RPMI-8226 leukemia, 0.803% (active); with OVCAR-8 ovarian it was -42.6% (active); in the test on OVCAR-5 ovarian, -19.2% (active); with OVCAR-4 ovarian, -27.9% (active); with SK-OV-3 ovarian, -42.2% (active). The growth with IGROV1 ovarian was 4.07% (active); in the test with OVCAR-3 ovarian, -55.3% (active); with HS 578T breast it was 4.75% (active); in the test with NCI/ADR-RES ovarian, 7.01% (active); with T-47D breast, -70.4% (active); in the test with BT-549 breast, -66.1% (active). Moreover, the growth in the test with MDA-MB-435 melanoma is -78.1% (active); in the test with SW-620 colon, -47.7% (active); in the test on MCF7 breast, -17.1% (active); with HCT-116 colon, -50% (active); with HCC-2998 colon, -78.9% (active); in the test on KM12 colon it was -43.9% (active).
Turning to `CC(C)/C=C/CC[C@](C)(O)[C@H]1CC[C@]2(C)[C@@H]1CC[C@@H]1[C@@]3(C)C/C(=C/c4cccc(C(F)(F)F)c4)C(=O)C(C)(C)[C@@H]3CC[C@]12C`, the growth with SR leukemia is 82.6%; with RPMI-8226 leukemia it was 95.4%; in the test with OVCAR-8 ovarian, 87.6%; in the test on OVCAR-5 ovarian, 107%; in the test on OVCAR-4 ovarian, 87.2%; in the test with SK-OV-3 ovarian, 103%. Moreover, the growth in the test with IGROV1 ovarian is 104%; with OVCAR-3 ovarian, 93.8%; in the test on HS 578T breast, 99.7%; with NCI/ADR-RES ovarian it was 97.8%; in the test on T-47D breast, 73.8%; in the test with BT-549 breast it was 95.9%. The growth is 99.3% in the test on MDA-MB-435 melanoma; 93.3% in the test with SW-620 colon; 82% in the test on MCF7 breast; 76% with HCT-116 colon; 104% in the test with HCC-2998 colon; 99.8% with KM12 colon.
